Assay results published in PubChem BioAssay.
Values joined by “and” are separate entries in the source; they are usually repeats but may differ in a detail not shown here. Identical values can stand only once. Inconclusive results are not listed. For part of these data: Potency and affinity values are given separately. Some compounds were tested as several samples or in several runs, with calls that do not always agree. Active and inactive are the calls of the source. Unless noted, how the calls were made is not given here.

What was measured:
[1] = liver-stage malaria parasite load reduction – cell-based, known kinase inhibitor set, luminescence, hepatoma host viability (AID 624392); conditions: Plasmodium liver stage in hepatoma cells, luciferase luminescence, concentration not given here; liver cell % of control: measured here: host liver cell viability; parasite % of control: stronger effect = lower value;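 further: infected cells incubated roughly two days before readout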
[2] = viability loss with induced miR-34 in A549 – imaging, A549 dox-inducible miR-34, nuclei and caspase counts, primary screen (AID 1347080;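 active means compounds whose cell count with miR-34 switched on is under 0.7 times the count with it off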); conditions: A549 miR-34 inducible, Hoechst nuclei count, 48 h
[3] = MELAS cybrid and Rieske KO viability enhancers – cell-based, MELAS cybrids, Rieske KO mouse fibroblasts, CellTiter-Glo, primary screen (AID 1508586;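 active means mean z-score across replicates of 1.96 or higher in either the MELAS or the Rieske mutant cell line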;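 further: z relative to plate mean and SD of compound and empty wells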); conditions: low glucose
[4] = blockers of polyQ-driven CASP3 activation – cell-based (AID 1583); conditions: polyglutamine-induced caspase-3 activation, cell assay; stronger effect = higher value;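 tested at 10 µM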
[5] = yeast 75Q aggregation reduction – 75Q-TubU reporter (AID 1593); conditions: Yeast 75Q polyglutamine aggregation reporter
[6] = restoration of touch response, mutant HTT neurons – whole organism, C. elegans mechanosensory neurons, N-terminal huntingtin (AID 1599); conditions: C. elegans polyQ-huntingtin mechanosensory neurons, stronger effect = higher value
[7] = blockers of cytochrome c efflux from mitochondria – biochemical, purified mitochondria (AID 1603); conditions: stronger effect = lower value;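 further: mouse liver mitochondria challenged with calcium chloride; signal normalized to the plate average as 100%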
[8] = polyglutamine aggregate formation blockers (AID 1604); conditions: polyglutamine-induced protein aggregation inhibition assay; stronger effect = higher value; tested at 2.5 µM
[9] = glutamate transport activators, MN-1 cells, MN-1 cell line (AID 1612); conditions: MN-1 motor neuron cells, stronger effect = higher value;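 further: tested at 1 µM final; 0% = mean of DMSO vehicle wells on each plate; positive means more glutamate uptake than control and negative means less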
[10] = GFP-Q80 aggregate reduction, neuronal-like cells, cell-based, NGF-treated PC12, GFPQ80 (AID 1614); conditions: PC12 NGF-treated GFP-polyQ80 inclusion reduction;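 further: lower means fewer inclusions and 0 means no inclusions at all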
[11] = 75Q-TubH aggregate inhibition, S. cerevisiae, yeast (AID 1616); conditions: S. cerevisiae 75Q-TubH polyglutamine aggregation suppression; stronger effect = higher value
[12] = galactose survival enhancers in mitochondrial complex I cybrids – cell-based, galactose medium, ATP luminescence, primary screen (AID 1645843;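 active means z-score of at least 1.8 in each of two replicates, scored against plate mean and spread of sample wells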;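 further: positive z means more ATP and so rescue of galactose-driven cybrid death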); conditions: complex I mutant cybrid cells, 72 h, stronger effect = higher value
[13] = target: NAD(+) hydrolase SARM1 (Homo sapiens) (UniProt Q6SZW1); test: blocking NAD cleavage by SARM1 SAM-TIR – cell lysate, NAD-Glo luminescence (AID 1508614;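 active means compound whose remaining NAD level is above about 45 nM, limit read from the data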); conditions: SAM-TIR HEK293T lysate NADase, at 1 µM, stronger effect = higher value
Sequence of NAD(+) hydrolase SARM1 (Homo sapiens) (Q6SZW1 whole entry, looked up): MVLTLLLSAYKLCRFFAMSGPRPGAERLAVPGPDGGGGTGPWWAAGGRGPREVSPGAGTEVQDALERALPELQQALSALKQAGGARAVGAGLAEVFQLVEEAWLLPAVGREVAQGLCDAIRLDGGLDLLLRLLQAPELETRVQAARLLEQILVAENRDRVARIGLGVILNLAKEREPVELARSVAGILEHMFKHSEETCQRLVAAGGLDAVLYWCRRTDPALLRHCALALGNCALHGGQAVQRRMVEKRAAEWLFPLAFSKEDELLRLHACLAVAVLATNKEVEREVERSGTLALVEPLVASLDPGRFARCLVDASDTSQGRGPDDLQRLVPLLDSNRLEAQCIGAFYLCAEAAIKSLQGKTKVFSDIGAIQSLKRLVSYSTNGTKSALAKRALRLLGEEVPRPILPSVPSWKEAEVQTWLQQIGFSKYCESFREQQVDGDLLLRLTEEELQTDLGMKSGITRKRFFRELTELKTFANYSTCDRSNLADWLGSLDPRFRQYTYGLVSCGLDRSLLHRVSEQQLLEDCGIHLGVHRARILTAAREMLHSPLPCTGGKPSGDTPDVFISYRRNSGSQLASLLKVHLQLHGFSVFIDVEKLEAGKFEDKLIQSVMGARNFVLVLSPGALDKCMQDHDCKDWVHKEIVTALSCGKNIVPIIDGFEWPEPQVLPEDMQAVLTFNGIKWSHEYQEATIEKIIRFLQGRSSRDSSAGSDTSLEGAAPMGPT

[14] = compounds altering viability of human ES cells (AID 493140); conditions: human embryonic stem cell survival screen; stronger effect = higher value;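 further: cells exposed to compounds for four days before counting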
[15] = P. berghei load reduction in hepatocytes – cell-based, HepG2, luciferase luminescence, HepG2 viability, primary screen (AID 624349; in the data active means parasite load remaining mostly below about 12%, no sharp cut-off; inactive means mostly above about 10%;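 further: 100% = mean of DMSO negative control wells on the same plate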); conditions: P. berghei liver stage in HepG2, luciferase luminescence, concentration not given here; parasite load remaining: stronger effect = lower value; viability: measured here: HepG2 viability without parasites
[16] = target: Mitogen-activated protein kinase 7 (Homo sapiens) (UniProt Q13164); test: Gal4-ERK5 driven luciferase induction – cell-based, HTS, primary screen (AID 1508626;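 active means luciferase signal above three times the same-plate solvent-only control wells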;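 further: luciferase driven by Gal4-ERK5 fusion binding five Gal4 sites before minimal TATA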); conditions: HeLa Gal4-ERK5 transactivation, 18 h, at 5 µM, stronger effect = higher value
Sequence of Mitogen-activated protein kinase 7 (Homo sapiens) (Q13164 whole entry, looked up, the tested form may be a part): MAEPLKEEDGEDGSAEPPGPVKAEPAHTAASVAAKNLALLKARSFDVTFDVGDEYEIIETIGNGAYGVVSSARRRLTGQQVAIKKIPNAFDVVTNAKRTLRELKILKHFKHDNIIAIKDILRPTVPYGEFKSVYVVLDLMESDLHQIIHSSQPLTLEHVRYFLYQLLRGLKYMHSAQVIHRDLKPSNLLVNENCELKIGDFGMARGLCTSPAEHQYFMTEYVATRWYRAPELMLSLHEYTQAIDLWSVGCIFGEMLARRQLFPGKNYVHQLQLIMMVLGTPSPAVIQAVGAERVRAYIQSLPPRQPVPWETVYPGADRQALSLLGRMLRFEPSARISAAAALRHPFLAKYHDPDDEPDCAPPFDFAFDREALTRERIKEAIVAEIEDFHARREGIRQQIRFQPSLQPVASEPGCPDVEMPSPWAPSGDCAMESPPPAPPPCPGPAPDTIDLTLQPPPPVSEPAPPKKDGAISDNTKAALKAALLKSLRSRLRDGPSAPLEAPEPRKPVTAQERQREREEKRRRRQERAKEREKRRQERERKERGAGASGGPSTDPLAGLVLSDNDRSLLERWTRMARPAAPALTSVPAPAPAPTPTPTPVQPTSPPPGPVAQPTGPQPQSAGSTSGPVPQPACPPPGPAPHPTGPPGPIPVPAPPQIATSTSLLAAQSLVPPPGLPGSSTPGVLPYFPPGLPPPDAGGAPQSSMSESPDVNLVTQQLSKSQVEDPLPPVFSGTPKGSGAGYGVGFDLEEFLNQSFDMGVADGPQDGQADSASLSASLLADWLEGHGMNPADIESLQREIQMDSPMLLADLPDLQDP

[17] = rescue of PC12 cells from polyQ htt toxicity – LDH release (AID 1610); conditions: PC12 mutant huntingtin toxicity, final LDH at 4 uM, stronger effect = lower value
[18] = compounds altering circadian rhythm period length – cell-based, LOPAC library, luminescence reporter (AID 2774); conditions: circadian reporter cells, at 7 µM, actives lie on both sides;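 further: values are relative to mean of DMSO wells on each plate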
[19] = system: Hepatitis C virus NS3 helicase; test: blockers of NS3h binding to ssDNA – biochemical, fluorescence polarization, LOPAC1280 library, primary screen (AID 687035; in the data active means inhibition above about 37%); conditions: Purified HCV NS3 helicase, Cy5-dT15 ssDNA binding fluorescence polarization; stronger effect = higher value; concentration not given here
[20] = compounds altering Cy5-DNA-NS3h complex signal – biochemical, LOPAC1280, artefact control for HCV NS3 helicase inhibitor project (AID 687037); conditions: Cy5-DNA-NS3h complex fluorescence interference counterscreen
[21] = stronger effect = lower value, cell number ratio, induced over uninduced
[22] = measured here: relative caspase fold change +Dox/-Dox
[23] = measured here: total cells with miR-34 induction, stronger effect = lower value
[24] = measured here: total cells without miR-34 induction
[25] = MELAS cybrid survival, CellTiter-Glo 48 h, stronger effect = higher value
[26] = Rieske KO mouse fibroblast survival, CellTiter-Glo 72 h

With `CN(C)CCC(CSc1ccccc1)Nc1ccc(S(=O)(=O)NC(=O)c2ccc(N3CCN(Cc4ccccc4-c4ccc(Cl)cc4)CC3)cc2)cc1[N+](=O)[O-]` (stereo unspecified) the liver cell % of control [1] was 65.5% and 90.4% and 88.4%, the parasite % of control [1] was 27.6% (inactive) and 29.4% (inactive) and 37% (inactive) and the fold change [2, 21] was 0.995 (inactive). The fold change [2, 22] was 0.778, the cell count [2, 23] was 5830 and the cell count [2, 24] was 5860. For the same compound, the z-score [3, 25] was -0.297 (inactive) and the z-score [3, 26] was -2.14.
Compound `CN=C(N)NCCCC(N)C(=O)O` (stereo unspecified) has an inhibition [4] of 9.27%, a score [5] of 2.21 and a rescue above control [6] of -4.19. It also gave a cytochrome c release ratio [7] of 0.94, an inhibition of aggregation [8] of -4.76% and a glutamate uptake change [9] of 3.17%. The inclusion score [10] was 2, the aggregation suppression score [11] was 1.06 and the fold change [2, 21] was 0.944 (inactive). The fold change [2, 22] was 1.42, the cell count [2, 23] was 9430 and the cell count [2, 24] was 9990. For the same compound, the z-score [12] was 1.06 (inactive).
For `CN(C)CC=CC(=O)Nc1cc2c(Nc3ccc(F)c(Cl)c3)ncnc2cc1OC1CCOC1` (stereo unspecified), the liver cell % of control [1] was 39.8% and 42.2% and 47.1%, the parasite % of control [1] was 0.262% (inactive) and 0.42% (inactive) and 32.1% (inactive) and the fold change [2, 21] was 0.839 (inactive). The fold change [2, 22] was 1.69, the cell count [2, 23] was 2280 and the cell count [2, 24] was 2710. For the same compound, the z-score [3, 25] was 5.09 (active) and the z-score [3, 26] was 0.143.
For `COc1ccc(C(=O)c2ccc(C)cc2)c(O)c1`, the fold change [2, 21] was 0.81 (inactive), the fold change [2, 22] was 1.2 and the cell count [2, 23] was 4460. The cell count [2, 24] was 5510 and the remaining NAD [13] was 10 nM (inactive).
With `COc1ccc(-c2cc(=O)c3c(O)cc(O)cc3o2)cc1` the inhibition [4] was -17.1%, the score [5] was 1.2 and the rescue above control [6] was 10.4. It also gave a cytochrome c release ratio [7] of 0.89, an inhibition of aggregation [8] of 41.2% and a glutamate uptake change [9] of -9.64%. For the same compound, the inclusion score [10] was 2, the aggregation suppression score [11] was 0.73 and the survival [14] was 3.33 (inactive). For the same compound, the parasite load remaining [15] was 73.8% (inactive) and 91.5% (inactive), the viability [15] was 92.5% and 92.4% and the fold change [2, 21] was 0.79 (inactive). It also gave a fold change [2, 22] of 1.12, a cell count [2, 23] of 7540 and a cell count [2, 24] of 9550. For the same compound, the luciferase signal [16] was 40 AU (inactive).
With `COC(C(=O)N1Cc2[nH]nc(NC(=O)c3ccc(N4CCN(C)CC4)cc3)c2C1)c1ccccc1` (stereo unspecified) the liver cell % of control [1] was 82.1% and 96.2% and 98.6%, the parasite % of control [1] was 40.2% (inactive) and 56.3% (inactive) and 75.4% (inactive) and the fold change [2, 21] was 1.01 (inactive). The fold change [2, 22] was 0.994, the cell count [2, 23] was 1850 and the cell count [2, 24] was 1820. The z-score [3, 25] was 1.1 (inactive) and the z-score [3, 26] was -2.53.
With `CON=C1C[C@]2(C[C@@H]3C[C@@H](C/C=C(\C)C[C@@H](C)/C=C/C=C4\CO[C@@H]5[C@H](O)C(C)=C[C@@H](C(=O)O3)[C@]45O)O2)O[C@H](/C(C)=C/C(C)C)[C@H]1C` the fold change [2, 21] was 1 (inactive), the fold change [2, 22] was 0.955 and the cell count [2, 23] was 3250. For the same compound, the cell count [2, 24] was 3250 and the remaining NAD [13] was 10 nM (inactive).
With `C=N[C@@H](C(=O)N[C@@H]1C(=O)N2[C@@H]1SC(C)(C)[C@@H]2C(=O)O)c1ccccc1` the survival [14] was 22.6 (inactive), the parasite load remaining [15] was 47.6% (inactive) and 102% (inactive) and the viability [15] was 47.2% and 93.5%. The fold change [2, 21] was 0.849 (inactive), the fold change [2, 22] was 1.16 and the cell count [2, 23] was 8000. The cell count [2, 24] was 9420 and the luciferase signal [16] was 80 AU (inactive).
Work on `CCCCCCCCCCCCCCCCCC(=O)OC(CC(=O)O)C[N+](C)(C)C` (stereo unspecified) yielded an inhibition [4] of -2.46%, a score [5] of 0.53 and a rescue above control [6] of 6.57. It also gave a cytochrome c release ratio [7] of 4.04, an inhibition of aggregation [8] of 52.4% and a normalised LDH release [17] of 0.986. For the same compound, the glutamate uptake change [9] was -11.2%, the aggregation suppression score [11] was -0.125 and the period change [18] was -0.05 h (inactive). For the same compound, the inhibition [19] was -2% (inactive), the fluorescence ratio (interference) [20] was 1 (inactive) and the fold change [2, 21] was 0.979 (inactive). It also gave a fold change [2, 22] of 0.6, a cell count [2, 23] of 4490 and a cell count [2, 24] of 4590. For the same compound, the z-score [12] was -1.38 (inactive).
For `Cc1cc(Nc2nc(NC(C)c3ccc(F)cc3)c(C#N)cc2F)n[nH]1` (stereo unspecified), the liver cell % of control [1] was 55.1% and 77.3% and 95.6%, the parasite % of control [1] was 1.2% (inactive) and 12.7% (inactive) and 40% (inactive) and the fold change [2, 21] was 1.16 (inactive). For the same compound, the fold change [2, 22] was 0.511, the cell count [2, 23] was 1300 and the cell count [2, 24] was 1120. For the same compound, the z-score [3, 25] was 2.18 (active) and the z-score [3, 26] was -3.18.
For `Cn1nnnc1SCC1=C(C(=O)O)N2C(=O)[C@@H](NC(=O)[C@H](O)c3ccccc3)[C@H]2SC1`, the survival [14] was 7.33 (inactive), the parasite load remaining [15] was 73.2% (inactive) and the viability [15] was 97.6%. For the same compound, the fold change [2, 21] was 0.871 (inactive), the fold change [2, 22] was 1.18 and the cell count [2, 23] was 9300. For the same compound, the cell count [2, 24] was 10700, the remaining NAD [13] was 10 nM (inactive) and the luciferase signal [16] was 36 AU (inactive).
In the case of `NC[C@@H]1O[C@H](O[C@H]2[C@@H](O)[C@H](O[C@@H]3[C@@H](O)[C@H](N)C[C@H](N)[C@H]3OC3O[C@H](CO)[C@@H](O)[C@H](O)[C@H]3N)O[C@@H]2CO)[C@H](N)[C@@H](O)[C@@H]1O` (stereo partly specified), the parasite load remaining [15] is reported as 69.5% (inactive), the viability [15] is reported as 103% and the fold change [2, 21] is reported as 0.833 (inactive). For the same compound, the fold change [2, 22] was 1.19, the cell count [2, 23] was 8720 and the cell count [2, 24] was 10500. The z-score [3, 25] was 0.673 (inactive) and the z-score [3, 26] was -0.125.
With `O=C(c1cccnc1)N1CCOCC1` the fold change [2, 21] was 0.924 (inactive), the fold change [2, 22] was 0.837 and the cell count [2, 23] was 7970. For the same compound, the cell count [2, 24] was 8630 and the remaining NAD [13] was 10 nM (inactive).
In the case of `Cc1ccccc1-n1c(Cn2nc(-c3cccc(O)c3)c3c(N)ncnc32)nc2cccc(C)c2c1=O`, the liver cell % of control [1] is reported as 93.6% and 86.4% and 105%, the parasite % of control [1] is reported as 34.6% (inactive) and 44.4% (inactive) and 71.3% (inactive) and the fold change [2, 21] is reported as 0.979 (inactive). It also gave a fold change [2, 22] of 0.801, a cell count [2, 23] of 7710 and a cell count [2, 24] of 7880. The z-score [3, 25] was -0.245 (inactive) and the z-score [3, 26] was -0.436.
In the case of `Cc1[nH]c(C=C2C(=O)Nc3ccccc32)c(C)c1CCC(=O)O`, the liver cell % of control [1] is reported as 515% and 322% and 191%, the parasite % of control [1] is reported as 51% (inactive) and 49.5% (inactive) and 54.8% (inactive) and the fold change [2, 21] is reported as 0.955 (inactive). It also gave a fold change [2, 22] of 0.799, a cell count [2, 23] of 7040 and a cell count [2, 24] of 7360. For the same compound, the z-score [3, 25] was -0.288 (inactive) and the z-score [3, 26] was 0.507.
With `CCN(CC)CCNC(=O)c1c(C)[nH]c(C=C2C(=O)Nc3ccc(F)cc32)c1C` the liver cell % of control [1] was 117% and 132% and 81.2%, the parasite % of control [1] was 0.0958% (inactive) and 0.227% (active) and 376% (inactive) and the fold change [2, 21] was 0.743 (inactive). It also gave a fold change [2, 22] of 1.2, a cell count [2, 23] of 2230 and a cell count [2, 24] of 3000. The z-score [3, 25] was -0.621 (inactive) and the z-score [3, 26] was -1.61.
